# Source: PubChem
# Sampled rows, rich in hits. Any-hit rate of the full collection: about 1.6%.
# FUS suppressor: FUS proteinopathy suppression in yeast. actives 0.24% (n = 390,000). Potency, µM (doses to about 76.6 µM), usual class: activators. S. cerevisiae FUS-expressing, growth rescue, OD600, 24 h;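 further: plate controls were DMSO vehicle for no effect and reference control for full effect; nearly all actives have a fitted effect of over 55% in size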
#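 Steps: raffinose overnight preculture; dilution to OD 0.005 in 2% galactose minimal medium; compound addition (concentration series); 24hr at 30C, 99% humidity; absorbance read at 600 nm.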
# ALOX12 inh: inhibitors of human 12S-lipoxygenase ALOX12 | P18054 | purified 12hLO, xylenol orange hydroperoxide absorbance | Potency, µM (titrated, usually from 108 µM), for the others: at the top dose activity change, negative = inhibition, usual class: inhibitors | actives 1.1% (n = 580,000) | AID 1671190; further: on the % scale 0 is the no-effect control and ±100 the full control effect
# Target sequence (P18054 whole entry, looked up): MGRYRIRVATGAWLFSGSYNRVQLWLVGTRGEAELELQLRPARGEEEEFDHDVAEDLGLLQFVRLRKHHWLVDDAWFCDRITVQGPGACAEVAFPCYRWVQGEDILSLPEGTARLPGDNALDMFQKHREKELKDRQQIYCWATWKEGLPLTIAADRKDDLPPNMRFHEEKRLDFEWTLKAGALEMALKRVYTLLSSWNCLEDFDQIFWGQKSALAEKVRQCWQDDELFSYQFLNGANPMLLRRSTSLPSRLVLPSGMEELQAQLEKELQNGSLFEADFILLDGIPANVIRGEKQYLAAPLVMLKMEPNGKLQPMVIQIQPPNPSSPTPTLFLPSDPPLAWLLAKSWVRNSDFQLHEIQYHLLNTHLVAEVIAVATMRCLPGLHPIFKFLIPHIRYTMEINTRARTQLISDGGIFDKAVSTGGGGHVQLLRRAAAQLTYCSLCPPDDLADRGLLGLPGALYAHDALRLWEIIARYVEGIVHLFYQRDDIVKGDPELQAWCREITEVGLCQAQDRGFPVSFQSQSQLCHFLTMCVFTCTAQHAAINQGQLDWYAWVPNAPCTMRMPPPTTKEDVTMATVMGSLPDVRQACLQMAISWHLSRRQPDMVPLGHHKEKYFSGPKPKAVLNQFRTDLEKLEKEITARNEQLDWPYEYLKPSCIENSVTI
#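 Hydroperoxide product was detected by ferrous iron/xylenol orange as the 573 to 405 nm absorbance ratio. Arachidonic acid at 40 uM (final) was turned over for 30 min at room temperature by 150 nM human 12hLO, pH 7.0 Hepes buffer, after 15 min compound preincubation.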
# gsp ag: activates gsp, the McCune-Albright syndrome mutation; gsp mutant cells, cAMP HTRF, 30 min; actives 0.13% (n = 340,000); Potency, µM (top dose mostly 76.9 µM), without a hit: at the top dose activation (cAMP increase), actives largely listed as activators; active means well fitted activation curve with a large enough effect; inconclusive means small, poorly fitted or top-dose-only effect, or another doubt; inactive means no such curve, though single readings can be large or run the other way; cell line not stated here;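 further: phosphodiesterase inhibitor Ro 20-1724 added with compounds to block cAMP breakdown; nearly all actives have a fitted effect of over 60% in size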
#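 Cells stably selected in G418 were plated at 2000/well, grown 16-24 hr, then given compounds in DMSO with the PDE inhibitor […] (300 uM solution added) for 30 min at 37C; cAMP was read by HTRF.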
# Mito fusion act: blocks mitochondrial division or promotes mitochondrial fusion; S. cerevisiae fusion-defective mutant growth rescue, CellTiterGlo 48 h; Potency, µM (highest dose often 46.1 µM), for inactives: top-dose growth rescue (activation), hits mostly activators; actives 0.23% (n = 320,000); further: % of control where 0% means no effect; nearly all actives have a fitted effect of over 45% in size
#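 S. cerevisiae fusion-defective temperature-sensitive mutants (e.g. fzo1-1, mgm1-5) grown 48 h at 37C in YPEG (ethanol/glycerol non-fermentable) medium with 23 nl compound per well; growth rescue read as CellTiterGlo luminescence.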
# gsp antag: gsp mutant antagonism; Potency, µM (doses to about 76.9 µM), for the others: at the top dose activity change, negative = inhibition, hits mostly inhibitors; actives 0.4% (n = 340,000); AID 624288; gsp-mutant cells, cAMP HTRF, 30 min; calls by dose curve; cell line not stated here;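 further: intracellular cAMP measured with PDE inhibitor Ro 20-1724 present during compound exposure; on the % scale 0 is the no-effect control and ±100 the full control effect; nearly all actives have a fitted effect of over 65% in size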
#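 Cells in G418 medium, seeded 16-24 h, 37C; buffer exchange to DPBS + 1 mM CaCl2, 0.5 mM MgCl2, 0.05% BSA; cpds in DMSO + […] (300 uM stock), 30 min 37C; HTRF cAMP detection.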
# * = called active by the depositor; i = inactive; ? = inconclusive; / = no result shown; ! = not confirmed by another sample; [ ] = another dose, or the depositor's remark. Unless noted, the call rests on the fitted dose curve; in most records, active means well fitted curve in the direction sought with a large enough effect; inconclusive means small, poorly fitted or top-dose-only effect, or another doubt; inactive means no such curve, though single readings can be large; an effect the other way counts as inactive or inconclusive. Potency means the concentration at half of the fitted maximal effect.
SMILES,FUS suppressor,ALOX12 inh,gsp ag,Mito fusion act,gsp antag
CCc1ccc2oc(=O)cc(CN3CCCCCC3)c2c1,/,-15.4%,/,/,/
Cc1ccc(-c2nnn(C(C)C(=O)N3c4ccccc4CCc4ccccc43)n2)cc1 (stereo not given),i,14.7%,0.0%,14.1µM*,-10.8%
CCc1ccc2cc(-c3ccc(C)c(C)c3)cn2c1,/,25.1µM*,/,/,/
CC(=O)Nc1ccc(-c2csc(NCc3ccccc3)n2)cc1,i,?,0.8%[15.4 µM],6.0%,10.0%
CCN=C1S/C(=C\c2ccc(O)c(OCC)c2)C(=O)N1CC,/,-16.7%,?,?,6.6%
CCN(CC)S(=O)(=O)c1ccc(N2CCCC2)c(NC(=O)Cc2ccccc2C)c1,/,-14.4%,/,/,/
COc1cc(NC(=O)c2ccccc2)c(C)cc1NC(=O)CSc1nnc(-c2ccccc2F)n1-c1ccc(C)cc1,10µM*,/,/,/,/
COc1ccc(Oc2c(O)c3ccccc3n(C)c2=O)cc1,i,?,-2.7%,?,31.6µM*
COc1cc(C(=O)Nc2ccc(C)cn2)ccc1OCC(=O)N1CCOCC1,i,5.1%,29.3%,0.6%,-4.3%
O=C(Nc1ccc(NC(=S)NC(=O)c2ccco2)cc1)c1ccc(Br)cc1,i,-19.0%,-10.5%,/,/
COc1ccccc1-n1cnnc1SCc1csc(-c2ccccc2)n1,i,475.4%,-19.5%,6.2%,-1.4%
Clc1ccc(-c2nnc(CSc3nnc(-c4cccs4)n3Cc3ccccc3)o2)cc1,?,-12.1%,10.5%,?,25.1µM*
c1ccc2sc(SSc3nc4ccccc4s3)nc2c1,/,4.96µM*,/,/,/
O=C(CNS(=O)(=O)Cc1ccccc1)NNc1ccccc1,i,39.8µM*,/,/,/
Cc1cc(N(C)C)nc(N2CCN(C(=O)Nc3ccccc3)CC2)n1,/,2.1%,/,/,/
CCOc1ccc(NC(=O)c2cnn3c2NC(c2ccccc2)=CC3c2cccc(OC)c2OC)cc1 (stereo not given),22.4µM*,7.0%,/,/,/
CN(Cc1ccccc1)CC(C#N)C(O)c1ccncc1 (stereo not given),/,45.5%,/,/,/
N#C/C(=N\Nc1ccc(Cl)cc1)C(N)=S,i,?,-15.0%,-9.9%,?
CCOc1ccc(-c2nc(CSCC(=O)N3CCN(c4ccc(F)cc4)CC3)c(C)o2)cc1,i,-18.7%,/,/,/
COc1ccc(NC(=O)/C(C#N)=C/c2ccc(-c3ccccc3C(=O)O)o2)cc1,i,0.0%,-53.8%,-3.4%,-21.5%
Cc1cc(Br)ccc1NC(=O)c1ccccc1-c1ccccc1,/,-15.9%,-41.9%,14.1µM*,-5.9%
FC(F)(F)c1cccc(N2CCN(c3nc4ccccc4n4cnnc34)CC2)c1,i,-23.0%,/,/,/
CCCC(NC(C)=O)C12CC3CC(CC(C3)C1)C2 (stereo not given),/,6.0%,/,/,/
CCNS(=O)(=O)c1cccc(C(=O)N2CCCC2c2ccc(OCC)cc2)c1 (stereo not given),/,21.3%,/,/,/
COCCn1c(COc2ccccc2-c2ccccc2)n[nH]c1=S,/,28.2µM*,/,/,/
SMILES,FUS suppressor,ALOX12 inh,gsp ag,Mito fusion act,gsp antag
COc1cc2c(=O)n(-c3ccccc3)c(=O)n(CC(=O)Nc3ccc(C)cc3)c2cc1OC,/,-21.8%,/,/,/
COc1ccccc1-c1nccc(NCc2ccccc2)n1,/,22.4µM*,/,/,/
COc1ccccc1C(=O)NC1CC(=O)N(c2cccc(F)c2)C1 (stereo not given),/,5.6%,/,/,/
CCCCNc1oc(/C=C/c2cccs2)nc1C#N,/,24.1%,/,/,/
O=C(Nc1ccccc1)c1ccccc1NC(=O)c1ccccc1[N+](=O)[O-],i,422.8%,-3.6%[15.4 µM],/,?
CCn1c(CN2CCCCC2)nc2cc(S(=O)(=O)N3CCCCC3)ccc21,i,191.2%,-2.8%,-5.8%,11.2µM*
O=C(CSc1ccc(-c2nc3ccccc3[nH]2)cn1)N1CCN(C(=O)c2ccco2)CC1,14.1µM*,?,1.0%,-4.0%,?
O=C(c1ccccc1)N1CCC(c2nn(-c3ccc(Cl)cc3)c(=O)[nH]2)CC1,/,35.5µM*,/,/,/
COc1cccc(-c2noc(C3CCCN(C(=O)c4ccccc4OC)C3)n2)c1 (stereo not given),i,-0.8%,0.4%,0.8%,35.5µM*
O=C(OCC(=O)N1CCCCC1)c1cccc(NS(=O)(=O)c2ccccc2)c1,i,6.4%,11.9%,2.9%,-2.4%
Cc1cccc(N2CCN(C(=O)c3ccc4c(c3)NC(=O)C(CSCc3cccc(F)c3)N4)CC2C)c1 (stereo not given),?,22.4µM*,?,-0.5%,-5.4%
O=S(=O)(c1ccc2nc(NC3CCCCC3)ccc2c1)N1CCCC1,/,11.2µM*,/,/,/
c1cnc(N2CCN(Cc3ccc4c(c3)OCO4)CC2)nc1,i,22.4µM*!,/,?,-3.9%
O=C(Nc1cccc(Cl)c1)c1c(-c2ccc(F)cc2)nc2n1CCS2(=O)=O,/,-0.5%,/,/,/
COc1ccc(S(=O)(=O)N2CCC(C(=O)NCCC(=O)NCc3ccccc3OC)CC2)cc1,i,20.8%,0.8%,-0.9%,31.6µM*
C[C@@H]1COC(=O)[C@@H](NC(=O)OCC2c3ccccc3-c3ccccc32)C/C=C\C[C@@H](CC(=O)N(CCO)Cc2ccccc2)C(=O)N1,?,?,/,/,-0.8%
C[C@H]1CC[C@H]2C(=O)N3[C@H](c4cccc(N5CCCC5=O)c4)[C@@H](C)CC[C@H]3C(=O)N2[C@@H]1c1cccc(N2CCCC2=O)c1,/,/,/,-0.8%,/
O=C(CN1C(=O)S/C(=C\c2ccccc2Cl)C1=O)NCCCn1ccnc1,i,-1.3%,-34.4%,3.98µM*,-3.9%
COc1ccc(-c2nn(-c3ccccc3)cc2C(=O)NCCN2CCOCC2)cc1,/,-4.8%,/,/,/
O=C1NC(c2ccccc2)=C(c2nc3ccccc3s2)C(c2ccc(O)cc2)N1 (stereo not given),35.5µM*,/,-56.6%,6.0%,-1.8%
O=C(Nc1ccc(Cl)cc1)c1cc2c(cc1O)[nH]c1ccccc12,i,-36.2%,-6.2%[15.4 µM],-44.7%,35.5µM*
COCCNC(=S)N/N=C(\C)c1ccc(Cl)c(Cl)c1Cl,i,39.8µM*,-3.0%[15.4 µM],-4.0%,-5.5%
Cc1noc(NS(=O)(=O)c2ccc(N3C(=O)c4ccccc4C3=O)cc2)c1C,i,2.1%,2.24µM*,-5.2%,42.8%
O=S(=O)(Nc1ccc(-c2ccc(N3CCOCC3)nn2)cc1)c1cccc(F)c1,/,-17.6%,/,/,/
NS(=O)(=O)c1ccc(Nc2ccc([N+](=O)[O-])cc2[N+](=O)[O-])cc1,/,-23.0%,/,/,/
C/C(=N\NC(=S)NCCc1ccccc1)c1ccc(C)cc1,i,39.8µM*,?,-4.4%,-9.3%
Cc1ccc(S(=O)(=O)N2CCN(C(=O)c3cc(S(=O)(=O)N(C)C)ccc3N3CCCC3)CC2)c(C)c1,?,-13.0%,8.6%,-1.9%,-17.5%
O=C(Nc1ccccc1Cl)c1ccc2c(=O)n3c(nc2c1)CCC3,/,0.0%,-11.3%,4.3%,-14.6%
